The whole screen tested about 69,000 compounds, of which about 8,600 (12%) showed an effect of 50% or more. What follows is part of a selection rich in strong results, with near analogues and random picks from the rest.

The subject of this experiment is Plasmodium berghei. In words: Screen against P. berghei liver stage (PbLuc), transformed with Luciferase, at 10uM. In kind it is functional, HepG2. The conditions noted are these: tested at 10 uM.
In the case of `Cc1[nH]c2ccccc2c1-c1ccnc(NCCN2CCOCC2)n1`, the INHIBITION came out at 62.2%.
Take `CN(CCc1cccs1)C1CCCN(Cc2noc(C3CC3)n2)C1` (centres undefined): the INHIBITION is 51.8%.
With `Cn1ccnc1CNC(=O)N(CCCO)C1CCCc2ccccc21` (centres undefined), the INHIBITION was -17.4%.
For the compound `CN(C)S(=O)(=O)NCC1(c2ccccc2Br)CC1`, the INHIBITION is 46.6%.
`Cn1cccc1C(=O)N1CCC2(CC1)CN(c1ccccn1)CCO2`: the INHIBITION was 28.5%.
With `CC1c2ncc(COCc3ccccn3)n2CCN1C1CCCC1` (centres undefined), the INHIBITION turned out to be 37.8%.
As to `O=C(c1cccnc1N1CCOC(c2ccc(Cl)cc2)C1)N1CCCC1` (centres undefined), the INHIBITION was 45.1%.
For `Cc1nn(C)c(C)c1OCC(=O)NCc1cccc(CO)c1` the value was -8.92%; for `CC1(C)O[C@@](C)([C@H]2CC3(CCN(c4ncccn4)CC3)CO2)CC[C@@H]1O`, 32.7%; for `COc1ncccc1NC(=O)N(Cc1ccc(C)o1)C1CC1`, 58.2%.
For `Cc1ccc2nnc(C(=O)NCC3CCCC3)nc2c1`, the INHIBITION came to -4.01%.
Consider `Cc1ccc(C(=O)N2CCC3(CC2)c2ccccc2[C@@H](N)[C@@H]3O)cc1F`, for which the INHIBITION was 35.1%.
Consider `CCN(CC)CC1CN(CCc2ccccc2)Cc2nccn2C1` (centres undefined), for which the INHIBITION worked out at 0.139%.
As to `CSc1ncc(C(=O)N(C)C(C)Cc2ccccn2)cn1` (centres undefined), the INHIBITION was -1.16%.
As to `COc1ccc(CN2C[C@@H]3CCCO[C@@H]3[C@H](NS(C)(=O)=O)C2)cc1`, the INHIBITION was determined as 2.01%.
With `CN(C)CCn1c2c(ccc1=O)CCN(Cc1cnn(C)c1)CC2`, the INHIBITION is on record as -3.26%.
For `NC(=O)CN1CCOCC(Cc2cccc(F)c2)C1` (centres undefined), the INHIBITION is -44.2%.
Take `CN1CCN(C(=O)c2cc3sccc3n2Cc2ccc(Cl)cc2)CC1`: the INHIBITION turned out to be 13.9%.
Take `Cc1nnc(N2C[C@H](C(=O)NCC3CC3)[C@@H]3CCO[C@@H]3C2)s1`: the INHIBITION is recorded as -19.7%.
On to `COc1nn(C)c2c1CCCN(C(=O)c1ccc(C)c(F)c1)C2`, for which the INHIBITION was determined as -8.94%.
Under `c1cnn(CC2CN(CC3CCCCC3)CCO2)c1` (centres undefined) stands -71.2%; under `CCOc1ccc(N2CCCN=C2NC(=O)c2cccc(Cl)c2)cc1`, 23.5%; under `COCc1cc(O)nc(C2CCCN(Cc3cccc(Cl)c3Cl)C2)n1` (centres undefined), 17.4%.
Under `CC(C)n1cc(CN2CCCN(C(=O)C(C)n3cccn3)CC2)cn1` (centres undefined) stands 38.5%.
Consider `Cc1c(CN2CCCC2(C)C(=O)NC2CCCC2)cnn1C` (centres undefined), for which the INHIBITION came out at 1.62%.
In the case of `CN(C)CCNc1cc(-c2ccccc2C(N)=O)c2cc[nH]c2n1`, the INHIBITION was 15.8%.
With `CCc1ccc(C2c3nc[nH]c3CCN2Cc2nccn2CC)nc1` (centres undefined), the INHIBITION is listed as 29.3%.
With `CCN(C)c1ncnc2c1CCN(C(=O)N1CCCC1)CC2`, the INHIBITION is given as -21.3%.
On to `Cn1ccc(CN2CCC(NC(=O)C3CCCCC3)CC2)cc1=O`, for which the INHIBITION worked out at 5.907%.
On to `CC1Cc2ccccc2N1Cc1occc1C(=O)NCC(=O)N(C)C` (centres undefined), for which the INHIBITION worked out at 53.9%.
For `Cc1nccn1CC1CCCN(C(=O)Cc2ccsc2)C1` (centres undefined), the INHIBITION was 42.5%.
Turning to `COc1ccc(CNC2CCCN(Cc3noc(C)n3)C2)cc1F` (centres undefined), the INHIBITION came out at 40.3%.
Regarding `NC(=O)c1ccc(NC(=O)c2ccncc2Cl)cn1`, the INHIBITION is on record as 13.8%.
Take `COCCN1CCO[C@H]2CCN(C(=O)c3cccs3)CC[C@@H]21`: the INHIBITION is -18.3%.
For `CC(C)(C)NC(=O)COc1ccc(CNCc2ccccn2)cc1` the value was -6.39%.
With `Cc1cc2ncn(C(=O)N3CCCC3)c2cc1C`, the INHIBITION is listed as 22%.
On to `COc1c(CNC2CCc3ccccc32)c(C(C)C)nn1C` (centres undefined), for which the INHIBITION worked out at 11.2%.
Consider `COc1ccc(CNc2cc(-c3nc(C)no3)ccn2)c(OC)c1`, for which the INHIBITION amounted to 6.61%.
As to `Cn1cnc2c1CCN(CCCOc1ccc(S(C)(=O)=O)cc1)C2`, the INHIBITION is given as 49%.
For `Cc1cnc(C)c(N2CCCC(CO)(Cc3cccc(Cl)c3)C2)n1` (centres undefined) the value was 34.6%; for `CC(=O)Nc1cccc(OCCNC(=O)N(C)Cc2ccccc2)c1`, 80.8%; for `O=C(C1CC1)N1CCN2C[C@H](c3ccccc3)[C@@H](CO)[C@H]2C1`, 51%.
`NC(=O)C1CNCCN1C(=O)COc1ccccc1` (centres undefined): the INHIBITION is recorded as 36%.
In the case of `O=c1c(-c2ccnc(N3CCC[C@H]3CO)n2)cnc2sccn12`, the INHIBITION came to -4.82%.
For `CN1CCN(Cc2cnc3n2CCN(C(=O)c2ccnnc2)C3)CC1` the value was 32.2%.
For `NC(=O)c1cn2cc(-c3ccccc3Cl)n(CC3CC3)c(=O)c2n1` the value was 5.46%; for `CS(=O)(=O)Cc1nc(CN2CCC(C(F)(F)F)CC2)cs1`, 52.2%.
As to `CSCC[C@@H](CO)Nc1ccc(-c2nc(C3CC3)no2)cn1`, the INHIBITION stood at 54.4%.
On to `c1ncn(CC2CCCN(Cc3nc(-c4ccoc4)no3)C2)n1` (centres undefined), for which the INHIBITION worked out at -34%.
On to `O=C(COc1ccc(Cl)cc1)N1CCOCC1c1ncon1` (centres undefined), for which the INHIBITION was 55.4%.
Regarding `c1ccc(Oc2ccc(OC34CCCN(CC3)C4)cc2)cc1` (centres undefined), the INHIBITION is 57.6%.
On to `O=S(=O)(c1ccc(Cl)s1)N1CCCC(c2ncc[nH]2)C1` (centres undefined), for which the INHIBITION amounted to 50.4%.
For `NC(=O)C1(c2cnccn2)CCCN1Cc1ccc(Cl)c(F)c1` (centres undefined), the INHIBITION is given as -6.3%.
As to `CN(CCc1ccncc1)CCc1nccs1`, the INHIBITION came to 79.5%.

For the origin of these results see ChEMBL document CHEMBL4513216, “Probing the Open Global Health Chemical Diversity Library for Multistage-Active Starting Points for Next-Generation Antimalarials” (ACS Infect Dis, 2020).
